Common to all, as to assay: NCI-60 one-dose screen, 48 h (100 = growth as untreated, 0 = no growth, -100 = all killed)
Test [1] deals with HT29 colon. The note with it: 10 µM.
Test [2] deals with SNB-75 CNS. The following applies: 10 µM.
The test system of test [3] is SNB-19 CNS. The following applies: 10 µM.
For test [4], the system named is U251 CNS. The following applies: 10 µM.
Test [5] has as its system PC-3 prostate. The note with it: 10 µM.
For test [6], the system named is SK-MEL-5 melanoma. The following applies: 10 µM.
Test [7] deals with UACC-62 melanoma. The note with it: 10 µM unless noted.
Test [8] deals with LOX IMVI melanoma. The following applies: 10 µM.
For test [9], the system named is SK-MEL-2 melanoma. The note with it: 10 µM.
Test [10] relates to EKVX NSCLC. The note with it: 10 µM.
Test [11] has as its system UO-31 renal. The note with it: 10 µM.
Test [12] concerns TK-10 renal. The note with it: 10 µM unless noted.
Test [13] relates to ACHN renal. The following applies: 10 µM.
The subject of test [14] is A498 renal. The following applies: 10 µM.
Test [15] deals with HL-60(TB) leukemia. The note with it: 10 µM.
Test [16] concerns CCRF-CEM leukemia. The note with it: 10 µM.
The subject of test [17] is SK-MEL-28 melanoma. The following applies: 10 µM.
In test [18] the test system is SN12C renal. The note with it: 10 µM.
In test [19] the test system is CAKI-1 renal. The following applies: 10 µM.

Compounds without any hit were thinned out: in the full panel of roughly 83,000, 20% have a hit.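 Negative percent growth values reflect cell death: -40 means 40% of the cells present at the start died, and -100 means all died.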 A number with no mark means an inactive call. The source made the active and inactive calls. Rule for the calls: active = growth percent below 10; inactive = the rest.

For the molecule `C/C1=C\[C@H](C)C[C@H](C)OC(=O)C[C@H](c2ccc(O)cc2)NC(=O)[C@@H](Cc2c(Br)[nH]c3ccccc23)N(C)C(=O)[C@H](C)NC(=O)[C@@H](C)C1`, the growth in test [1] was -33.5% (active); in test [2], -76.4% (active); in [3] it was -21.9% (active); in test [4], -50.6% (active); in [5], -59.6% (active); in [6], -74.5% (active). Also, the growth in [7] is -1.83% (active); in [8], -32.7% (active); in test [9] it was -67.3% (active); in test [10], -23.6% (active); in test [11] it was -92.1% (active); in test [12], -81.7% (active). Also, the growth was -18.7% (active) in test [13], -78.8% (active) in test [14], -44% (active) in test [15] and -21.5% (active) in test [16].
As for `COc1cc(/C=C/[N+](=O)[O-])cc(OC)c1OC`, the growth in test [1] is -27.1% (active); in test [2] it was 18.9%; in [3], 56.5%; in [4] it was 18.4%; in test [5], 6.51% (active); in test [7] it was -26.9% (active). Also, the growth in [8] is -71.7% (active); in test [17] it was -7.3% (active); in test [9] it was 63.6%; in test [10] it was 73.6%; in test [18] it was 30.7%; in test [11], -85.3% (active). The growth in test [12] was -11% (active); in test [13] it was -42.2% (active); in [14] it was 47.1%; in test [15] it was -16.6% (active).
Take `COC(C(=O)C(O)C(C)O)C1Cc2cc3cc(OC4CC(OC(C)=O)C(OC5CC(O)C(OC)C(C)O5)C(C)O4)cc(O)c3c(O)c2C(=O)C1OC1CC(OC2CC(OC3CC(C)(O)C(OC(=O)C(C)C)C(C)O3)C(O)C(C)O2)C(O)C(C)O1` (stereo not drawn): the growth was -2.06% (active) in [1]; -74% (active) in test [2]; -4.78% (active) in [3]; 8.24% (active) in [4]; 1.13% (active) in test [5]; -97.3% (active) in test [6]. Also, the growth is -97% (active) in [7]; 1.99% (active) in [8]; -60.7% (active) in [9]; -16% (active) in test [10]; -35.2% (active) in [11]; 20.2% in test [12]. In addition, the growth in test [13] is 3.27% (active); in test [15] it was -46.3% (active); in [16] it was -13.4% (active).
`O=C(CBr)Nc1ccc(Cl)cc1`: the growth in test [1] was 4.44% (active); in test [2], 102%; in [3] it was 88.8%; in [4] it was 86.8%; in test [5] it was 93.3%; in test [6] it was 78.3%. Besides, the growth in test [7] was 71.6%; in test [8] it was -57.4% (active); in test [17], 102%; in test [9], 103%; in test [11] it was 90.1%; in test [12], 111%. In addition, the growth was 64% in test [13], 104% in test [14] and -28.3% (active) in test [16].
Regarding `Cc1cc(C)c(C[N+](C)(C)C)c(C)c1C`, the growth was 3.52% (active) in test [1]; 8.87% (active) in test [2]; 16.1% in [3]; 1.76% (active) in test [4]; 14.3% in [5]; 5.57% (active) in [6]. The growth in test [8] was -28.2% (active); in [17], -9.07% (active); in test [9], -19.5% (active); in test [18] it was 0.359% (active); in [11], 4.54% (active); in test [13], 6.7% (active). Further, the growth was 8.63% (active) in test [14] and -2.18% (active) in test [16].
As to `CC(C)c1cc([N+](=O)[O-])cc([N+](=O)[O-])c1O`, the growth in test [1] is 103%; in test [3] it was 107%; in [4] it was 103%; in test [5], 81.4%; in test [6] it was 98.4%; in test [7], 98.1%. Besides, the growth in test [8] was 93.7%; in [17], 102%; in [9], 94%; in test [10], 110%; in test [18], 103%; in [11], 85.8%. Also, the growth in test [12] is 98.6%; in test [13] it was 103%; in [19], 99%; in [15], 62.2%; in test [16], 103%.
Turning to `O=[N+]([O-])/C=C\c1ccc2c(c1)OCO2`, the growth in test [1] was 58.2%; in test [3], 102%; in test [4] it was 71.1%; in test [5], 83%; in test [6], 94.3%; in [7], 82.5%. In addition, the growth in test [8] is 18.9%; in test [9] it was 115%; in test [10] it was 96.9%; in test [18], 94.2%; in test [11], 64.5%; in test [12], 87.1%. The growth in test [13] is 90.4%; in test [15], 106%; in test [16] it was 92.5%.

These data come from PubChem BioAssay (NCI).
